# Measurements: PubChem BioAssay (Tox21)
# Several values for one entry are separate records, joined by “and”; a condition that tells them apart may be missing. Equal entries are not always repeated. Results filed as inconclusive are left out. A call without a number means that no potency is given here. A structure can be active in one record and inactive in another. Activity calls are given as the source filed them. Unless noted, the call rests on the fitted dose curve; in most records, active means well fitted curve in the direction sought with a large enough effect in the repeat runs; inconclusive means weak or mixed curves; inactive means no such curve, though single readings can be large; an effect the other way counts as inactive or inconclusive.
# Assays:
# [1] = molecular target: Thyrotropin receptor (Homo sapiens) (UniProt P16473); assay: qHTS assay to identify small molecule agonists of the thyroid stimulating hormone receptor (TSHR) signaling pathway (AID 1224843; calls by dose curve; further: nearly all actives have a fitted effect of over 45% in size; further: potency means the concentration at half of the fitted maximal effect)
# In short: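 Cell line HEK293 with TSHR; density 800/well. Exposure 30 min RT. Readout HTRF cAMP (cAMP-d2/anti-cAMP-cryptate), 1 h RT before reading.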
# [2] = qHTS assay to identify small molecule agonists of the hypoxia (HIF-1) signaling pathway - cell viability counter screen (AID 1224844; calls by dose curve; further: nearly all actives have a fitted effect of over 50% in size; further: potency means the concentration at half of the fitted maximal effect)
# In short: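 Luminescent ATP content (CellTiter-Glo, 30 min, room temperature) served as the viability measure in HRE-bla ME-180 cells exposed to compounds for 17 hrs in low-serum medium (0.5% dialyzed FBS).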
# [3] = qHTS assay to identify small molecule agonists of H2AX (AID 1224845; active means well fitted activation curve with a large enough effect in the signal ratio in the repeat runs, not every such curve was filed as active; the % refers to the signal ratio; further: potency means the concentration at half of the fitted maximal effect)
# In short: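 Wild-type CHO-K1 cells plated overnight, then exposed 3 hr at 37C to compounds at 15 concentrations (0.76% DMSO). Lysed, then HTRF anti-pH2AX(S139)-cryptate/anti-H2AX-d2 detection after 24 hr at room temperature; emissions 665 and 620 nm.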
# [4] = qHTS assay to identify small molecule agonists of the hypoxia (HIF-1) signaling pathway (AID 1224846; active means well fitted activation curve with a large enough effect in the signal ratio in the repeat runs, not every such curve was filed as active; the % refers to the signal ratio)
# In short: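 Measured by blue/green FRET after loading CCF4-AM: beta-lactamase expressed from a hypoxia response element in ME-180 cells. Test agents were delivered in DMSO and left 17 hrs; cells had been plated 5 hrs earlier in low-serum (0.5% dialyzed FBS) medium.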
# [5] = qHTS assay to identify small molecule agonists of H2AX - cell viability counter screen (AID 1224847; calls by dose curve; further: nearly all actives have a fitted effect of over 30% in size; further: potency means the concentration at half of the fitted maximal effect; on activity change, negative = cytotoxicity: top concentration of the series differs between compounds)
# In short: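 Counter-screen for viability: CellTiter-Glo ATP luminescence read after 3 h compound treatment (15-point titration, 0.76% DMSO final) of CHO-K1 cells at 37C, with 30 min room-temperature reagent incubation.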
# [6] = qHTS RealTime-Glo MT Cell Viability Assay in HepG2 cells - 24 hour (AID 1224867); further: nearly all actives have a fitted effect of over 50% in size; further: potency means the concentration at half of the fitted maximal effect
# In short: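 HepG2 suspension premixed with RealTime-Glo reagents is plated at 600 cells per well and left 5 h at 37 C/5% CO2. Compounds in DMSO then go in, and bioluminescence reflecting viable cell number is recorded over 40 h.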
# [7] = qHTS RealTime-Glo MT Cell Viability Assay in HEK293 cells - 32 hour (AID 1224868); further: nearly all actives have a fitted effect of over 50% in size; further: potency means the concentration at half of the fitted maximal effect; on activity change, negative = cytotoxic: top concentration of the series differs between compounds
# In short: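 Reads taken at 0, 8, 16, 24, 32 and 40 h from the same wells. HEK293 cells (600/well) carried RealTime-Glo reagents from seeding, with compound added after a 5 h settle at 37 C.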
# [8] = A CellTox Green Cytotoxicity Assay to monitor cytotoxicity in HEK293 cells - 0 hour (AID 1224869); further: nearly all actives have a fitted effect of over 50% in size
# In short: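 Each value comes from one timepoint of a single continuous run in which HEK293 cells with CellTox Green were exposed to compound for up to 40 h at 37 C, dye fluorescence rising with cell death.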
# [9] = qHTS assay to identify small molecule antagonists of the estrogen related receptor (ERR) signaling pathway from Tox21 library (AID 1224848); further: nearly all actives have a fitted effect of over 50% in size; further: potency means the concentration at half of the fitted maximal effect
# In short: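 Screening used an ERR reporter line supplied by NTP, exposed for 18 h at 37 C to library compounds delivered in DMSO. Signal was luciferase luminescence developed with ONE-Glo at room temperature for 30 min.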
# [10] = qHTS assay to identify small molecule agonists of the estrogen related receptor (ERR) signaling pathway from Tox21 library (AID 1224849; calls by dose curve; further: nearly all actives have a fitted effect of over 15% in size); conditions: ERR reporter cell line, ONE-Glo luciferase, 18 h
# In short: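 We plated ERR reporter cells, waited 6 h, added compounds in DMSO by pin tool and incubated them 18 h at 37 C. ONE-Glo was then added and luminescence read after 30 min.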
# [11] = at 92.4 µM (top of the series) unless noted
# Thyrotropin receptor (Homo sapiens), sequence (P16473 whole entry, looked up): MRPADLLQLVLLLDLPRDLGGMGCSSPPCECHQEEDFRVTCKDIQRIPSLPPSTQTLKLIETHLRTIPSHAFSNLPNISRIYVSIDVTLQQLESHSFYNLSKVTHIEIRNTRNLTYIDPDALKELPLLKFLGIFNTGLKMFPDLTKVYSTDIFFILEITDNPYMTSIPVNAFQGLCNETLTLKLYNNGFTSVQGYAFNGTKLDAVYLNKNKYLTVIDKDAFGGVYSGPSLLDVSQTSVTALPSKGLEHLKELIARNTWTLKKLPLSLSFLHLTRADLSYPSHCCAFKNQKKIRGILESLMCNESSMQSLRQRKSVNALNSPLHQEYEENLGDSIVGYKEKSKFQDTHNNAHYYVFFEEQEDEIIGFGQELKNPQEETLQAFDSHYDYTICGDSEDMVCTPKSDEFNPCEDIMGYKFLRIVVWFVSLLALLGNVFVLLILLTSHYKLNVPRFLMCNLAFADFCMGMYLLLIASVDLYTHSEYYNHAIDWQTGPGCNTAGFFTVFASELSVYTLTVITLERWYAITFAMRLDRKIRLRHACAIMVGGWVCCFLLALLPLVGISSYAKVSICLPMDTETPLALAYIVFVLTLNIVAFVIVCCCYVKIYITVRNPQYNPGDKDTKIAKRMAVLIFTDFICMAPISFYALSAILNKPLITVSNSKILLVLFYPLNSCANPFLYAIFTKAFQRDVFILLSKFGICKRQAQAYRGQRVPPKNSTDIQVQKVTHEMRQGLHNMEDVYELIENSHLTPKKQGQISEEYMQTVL
smiles,measurement,setting,value
CCCCCCC#N,Potency,[1],inactive
same,Potency,[2],inactive
same,Potency,[3],inactive
same,outcome,[4],inactive
same,Potency,[5],inactive
same,Potency,[6],inactive
same,Potency,[7],inactive
same,Potency,[8],inactive
Nc1nc(N)nc(N)n1,Potency,[1],inactive
same,Potency,[2],inactive
same,Potency,[3],inactive
same,outcome,[4],inactive
same,Potency,[5],inactive
same,Potency,[6],inactive
same,Potency,[7],inactive
same,Potency,[8],inactive
O=C(NCc1cccnc1)Nc1ccc([N+](=O)[O-])cc1,Potency,[1],inactive
same,Potency,[2],inactive
same,Potency,[3],inactive
same,outcome,[4],inactive
same,Potency,[5],inactive
same,Potency,[6],inactive
same,Potency,[7],49 µM (active)
same,Potency,[8],inactive
Brc1ccc(Oc2ccccc2)cc1,Potency,[1],1.25 µM (active)
same,Potency,[2],inactive
same,Potency,[3],inactive
same,outcome,[4],inactive
same,Potency,[9],inactive
same,"activity change, positive = activation",[10]; [11],-18.4% (inactive) and 0.436% (inactive)
same,Potency,[6],inactive
same,Potency,[7],inactive
same,Potency,[8],inactive
BrCC(Br)C1CCC(Br)C(Br)C1 (configuration not stated),Potency,[1],48.3 µM (active)
same,Potency,[2],inactive
same,Potency,[3],inactive
same,outcome,[4],inactive
same,Potency,[6],inactive
same,Potency,[8],inactive
C=CCOC(C)=O,Potency,[1],inactive
same,Potency,[2],inactive
same,Potency,[3],inactive
same,outcome,[4],inactive
same,Potency,[5],inactive
same,Potency,[6],inactive
same,Potency,[7],inactive
same,Potency,[8],inactive
O=[N+]([O-])c1cc(C(F)(F)F)cc([N+](=O)[O-])c1Cl,Potency,[1],inactive
same,Potency,[3],inactive
same,outcome,[4],inactive
same,Potency,[5],inactive
same,Potency,[9],61.4 µM (active)
same,"activity change, positive = activation",[10]; [11],-42.9% (inactive)
same,Potency,[6],inactive
same,Potency,[8],inactive
CCCCN(N=O)C(=N)N[N+](=O)[O-],Potency,[1],inactive
same,Potency,[3],103 µM (active)
same,outcome,[4],inactive
same,Potency,[5],inactive
same,Potency,[6],inactive
same,Potency,[8],inactive
CC(=O)c1cc2c(cc1C)C(C)(C)C(C)CC2(C)C (configuration not stated),Potency,[1],inactive
same,Potency,[2],43.6 µM (active)
same,Potency,[3],101 µM (active)
same,Potency,[5],89.8 µM (active)
same,Potency,[6],inactive
same,Potency,[7],inactive
same,Potency,[8],inactive
CCOP(=O)(OCC)Oc1ccc([N+](=O)[O-])cc1,Potency,[1],inactive
same,Potency,[2],inactive
same,Potency,[3],inactive
same,Potency,[5],inactive
same,Potency,[9],13.9 µM (active) and 12.2 µM (active)
same,"activity change, positive = activation",[10]; [11],-65.4% (inactive) and -61.8% (inactive)
same,Potency,[6],inactive
same,Potency,[7],inactive
same,Potency,[8],inactive
O=C(CCl)c1ccc(Cl)cc1Cl,Potency,[1],inactive
same,outcome,[4],inactive
same,Potency,[9],inactive
same,"activity change, positive = activation",[10]; at 42.5 µM (top of the series),-19% (inactive)
same,"activity change, positive = activation",[10]; at 92.4 µM (top of the series),-9.77% (inactive)
same,Potency,[6],inactive and 19 µM (active)
same,Potency,[7],3.01 µM (active)
same,Potency,[8],inactive
OC(c1ccc(Cl)cc1)(c1ccc(Cl)cc1)c1cccnc1,Potency,[1],30.6 µM (active)
same,Potency,[3],inactive
same,Potency,[9],48.6 µM (active)
same,"activity change, positive = activation",[10]; [11],-55.6% (inactive)
same,Potency,[8],inactive
CC[C@H]1C[C@H]2[C@@H]3CCC4=CC(=O)CC[C@@H]4[C@H]3CC[C@]2(C)[C@H]1O,Potency,[1],inactive
same,Potency,[2],inactive
same,outcome,[4],inactive
same,Potency,[5],inactive
same,Potency,[9],29.8 µM (active)
same,"activity change, positive = activation",[10]; [11],-38.2% [at 42.5 µM] (inactive)
same,Potency,[6],inactive
same,Potency,[8],inactive
CCOC(=O)C(Cl)C(C)=O (configuration not stated),Potency,[1],inactive
same,Potency,[3],inactive
same,outcome,[4],inactive
same,Potency,[5],inactive
same,Potency,[6],inactive
same,Potency,[7],inactive
same,Potency,[8],inactive
Oc1ccc(Cl)c(Cl)c1Cl,Potency,[1],inactive
same,Potency,[3],inactive
same,outcome,[4],inactive
same,Potency,[6],inactive
same,Potency,[8],inactive
O=C1C(=O)c2cccc3cccc1c23,Potency,[1],inactive
same,Potency,[2],inactive
same,outcome,[4],inactive
same,Potency,[5],inactive
same,Potency,[6],inactive
same,Potency,[8],inactive
O=S1OC[C@@H]2[C@H](CO1)[C@]1(Cl)C(Cl)=C(Cl)[C@@]2(Cl)C1(Cl)Cl (some centres not stated),Potency,[1],10.9 µM (active)
same,Potency,[2],43.6 µM (active)
same,Potency,[5],20.1 µM (active)
same,Potency,[8],inactive
Cn1sc(Cl)cc1=O,Potency,[1],inactive
same,Potency,[2],inactive
same,outcome,[4],inactive
same,Potency,[5],inactive
same,Potency,[9],inactive
same,"activity change, positive = activation",[10]; [11],1.6% (inactive)
same,Potency,[6],inactive
same,Potency,[7],inactive
same,Potency,[8],inactive
O=[N+]([O-])C(Br)(CO)CO,Potency,[1],30.6 µM (active)
same,Potency,[3],inactive
same,Potency,[9],inactive
same,Potency,[8],inactive
CO[C@@H]1[C@H](OC(=O)NC(=O)CCl)CC[C@]2(CO2)[C@H]1[C@@]1(C)O[C@@H]1CC=C(C)C,activation,[1],-6.28% [at 19 µM] (inactive)
same,activation (H2AX phosphorylation),[3],1.5% [at 31.6 µM] (inactive)
same,activation,[4],-0.119% [at 15.8 µM] (inactive)
same,"activity change, negative = cytotoxicity",[5],2.72% [at 31.6 µM] (inactive)
same,"activity, negative = inhibition",[9],-8.28% [at 19 µM] (inactive)
same,"activity change, positive = activation",[10]; [11],-4.67% [at 19 µM] (inactive)
same,"activity change, negative = cytotoxicity",[6],0.578% [at 15.8 µM] (inactive)
same,"activity change, negative = cytotoxic",[7],8.14% [at 15.8 µM] (inactive)
same,cytotoxicity,[8],-3.97% [at 15.8 µM] (inactive)
